Screens deposited in PubChem BioAssay by National Center for Advancing Translational Sciences (NCATS).
An excerpt weighted towards active compounds, which were near 3.2% of everything screened.
Coupling enz: inhibits coupling enzyme system, counter-screen for aldolase hits. AID 2472. activity change, negative = inhibition, % at 58.2 µM, hits read low. coupling enzyme system counterscreen, AmpLite Red fluorescence. 290,000 compounds, 0.67% hits; in the data active means activity change below about -30%
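Activity here indicates interference with the coupling reaction, not aldolase inhibition. Compounds at 57.5 uM final met coupling enzymes for 10 min at RT; substrate and AmpLite Red detection followed, with a 525/598 nm fluorescence read after 20 min.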
USP2a inh: inhibitors of human ubiquitin-specific protease USP2a; O75604; USP2 core, Ub-CHOP2 coupled fluorogenic reporter, 485/531; Potency, µM (series often up to 38.3 µM), for inactives: at the highest dose activity change, negative = inhibition, most hits filed as inhibitors; 330,000 compounds, 0.01% hits;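 further: potency means the concentration at half of the fitted maximal effect; plate controls were DMSO wells for no effect and full inhibition by NEM control for full effect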
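USP2 core (10nM final) preincubated 30min RT with compound in 20mM Tris-HCl pH 8.0, 2mM CaCl2, 2mM beta-mercaptoethanol, 0.05% CHAPS; 25nM Ub-CHOP2 plus 25nM reporter substrate added, fluorescence (Ex485/Em531) read after 60min.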
USP1 inh: USP1/UAF1 (human) deubiquitinase inhibition. O94782. recombinant USP1/UAF1, Ub-Rhodamine cleavage fluorescence. Potency, µM (highest dose often 57.1 µM), for the others: top-dose activity change, negative = inhibition, hits mostly inhibitors. 390,000 compounds, 0.23% hits. AID 743255; further: potency means the concentration at half of the fitted maximal effect; nearly all actives have a fitted effect of over 60% in size
Target sequence (O94782 whole entry, looked up): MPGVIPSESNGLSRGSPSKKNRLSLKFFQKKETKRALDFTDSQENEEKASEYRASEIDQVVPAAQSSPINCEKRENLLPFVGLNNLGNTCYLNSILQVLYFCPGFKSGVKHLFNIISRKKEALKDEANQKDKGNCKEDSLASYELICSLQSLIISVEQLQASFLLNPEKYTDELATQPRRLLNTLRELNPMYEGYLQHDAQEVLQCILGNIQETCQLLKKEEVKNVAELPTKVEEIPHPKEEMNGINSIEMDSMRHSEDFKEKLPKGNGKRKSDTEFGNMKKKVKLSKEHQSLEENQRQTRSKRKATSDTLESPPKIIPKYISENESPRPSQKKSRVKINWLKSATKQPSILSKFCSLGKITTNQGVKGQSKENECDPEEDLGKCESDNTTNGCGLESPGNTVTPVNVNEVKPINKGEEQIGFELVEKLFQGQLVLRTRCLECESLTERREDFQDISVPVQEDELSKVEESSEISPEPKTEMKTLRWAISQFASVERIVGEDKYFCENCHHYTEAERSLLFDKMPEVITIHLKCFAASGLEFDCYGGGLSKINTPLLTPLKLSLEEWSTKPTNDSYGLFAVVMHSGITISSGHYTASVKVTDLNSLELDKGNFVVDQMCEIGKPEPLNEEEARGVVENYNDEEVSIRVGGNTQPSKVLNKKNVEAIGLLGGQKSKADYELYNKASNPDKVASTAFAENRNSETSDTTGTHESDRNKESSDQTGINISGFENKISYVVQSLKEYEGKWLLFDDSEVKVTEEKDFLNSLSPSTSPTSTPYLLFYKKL
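High-throughput fluorogenic screen: 1nM USP1/UAF1 complex, Ub-Rho substrate 150nM final, 50mM HEPES pH 7.8 with 0.5mM EDTA, 0.1 mg/ml BSA, 1mM TCEP and 0.01% Tween-20.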
VDR inh: blocks the human vitamin D receptor. 400,000 compounds, 0.93% hits. P11473. VDR-SRC2-3 peptide fluorescence polarization, 2 h. Potency, µM, without a hit: max response, negative = inhibition, usual class: inhibitors; further: potency means the concentration at half of the fitted maximal effect
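The screen uses fluorescence polarization to detect compounds that interfere with recruitment of the SRC2-3 coactivator peptide to VDR; plates are read after 2 h at room temperature.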
PLK1 PBD block: blocks phosphopeptide binding to human PLK1 polo-box domain. P53350. Plk1 PBD binding of FITC phosphopeptide, fluorescence polarization. Potency, µM, inactives show max response, negative = inhibition, actives largely listed as inhibitors. 360,000 compounds, 2.8% hits; further: potency means the concentration at half of the fitted maximal effect; series mostly up to about 57 µM; nearly all actives have a fitted effect of over 65% in size
GALK inhibitor: inhibitors of human galactokinase; AID 1868; 270,000 compounds, 0.007% hits; Potency, µM (top dose mostly 57.5 µM), for the others: at the highest dose activity change, negative = inhibition, hits mostly inhibitors; P51570; Purified GALK, Kinase-Glo residual ATP luminescence; further: potency means the concentration at half of the fitted maximal effect
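Kinase-Glo Plus luminescence measured ATP left after a 1 h room-temperature reaction. The reaction used 5 nM GALK, 100 uM galactose and 35 uM ATP at pH 8.0 (20 mM HEPES, 5 mM MgCl2, 60 mM NaCl, 1 mM DTT, 0.01% BSA).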
* = called active by the depositor. Unless noted, the call rests on the fitted dose curve; in most records, active means well fitted curve in the direction sought with a large enough effect; inconclusive means small, poorly fitted or top-dose-only effect, or another doubt; inactive means no such curve, though single readings can be large; an effect the other way counts as inactive or inconclusive. Unless noted, on the % scale 0 is the no-effect control and ±100 the full control effect.

For COc1cccc(-c2nc(-c3ccccn3)no2)c1OC the results were Coupling enz -3, USP2a inh 2%, USP1 inh -2%, VDR inh -4%, PLK1 PBD block 7.5µM* and GALK inhibitor 0%.
For CN(c1ccc(C(=O)Nc2ccc(Cl)cn2)cc1)S(=O)(=O)c1ccccc1 the results were Coupling enz -13, USP2a inh -2%, USP1 inh -7%, VDR inh 7%, PLK1 PBD block -3% and GALK inhibitor -1%.
Screening Cc1c(NC(C)c2cc(Cl)ccc2O)c(=O)n(-c2ccccc2)n1C (centres undefined) returned Coupling enz -1, USP2a inh 3%, USP1 inh -5%, VDR inh 14%, PLK1 PBD block -6% and GALK inhibitor 0%.
For Cc1ccccc1S(=O)Cc1ccc(C(=O)N2CCN(c3cccc(C)c3C)CC2)o1 (centres undefined) the results were USP1 inh -33% and VDR inh -4%.
`O=C1CCC/C(=N/Nc2ccc(Cl)cc2)C1` gave Coupling enz -34*, USP2a inh 3%, USP1 inh -18%, VDR inh inconclusive, PLK1 PBD block 30µM* and GALK inhibitor 0%.
For COc1ccc(S(=O)(=O)Nc2nnc(CC(C)(C)C)s2)cc1 the results were Coupling enz 3, USP2a inh 11%, USP1 inh -18%, VDR inh -7%, PLK1 PBD block 30µM* and GALK inhibitor 1%.
`Oc1ccc(Br)cc1C1C=C(c2ccc3c(c2)OCO3)NC(c2ccc(F)c(Br)c2)N1` (centres undefined) gave VDR inh 50µM*.
`O=C(NC1CCCC1)C(c1ccc(Cl)cc1)N1CCc2ccccc21` (centres undefined) gave Coupling enz 1, USP2a inh -1%, USP1 inh -12%, VDR inh 89µM*, PLK1 PBD block 0% and GALK inhibitor 3%.
Cc1ccc(C(=O)NNC(=O)C(C)Sc2nc(N)cc(N)n2)cc1 (centres undefined) was read as Coupling enz 0, USP2a inh -4%, USP1 inh -10%, VDR inh -11%, PLK1 PBD block -6% and GALK inhibitor -2%.
COc1ccc(Cl)cc1NC(=S)N(CCCN1CCOCC1)Cc1cn(C)c2ccccc12 was read as Coupling enz -5, USP2a inh 2%, USP1 inh -14%, VDR inh inconclusive, PLK1 PBD block 6µM* and GALK inhibitor 0%.
`CCO/C=C1\C(=O)N(CC)c2ccccc21` gave Coupling enz 5, USP2a inh 2%, USP1 inh -7%, VDR inh 21%, PLK1 PBD block -17% and GALK inhibitor -2%.
For Cc1onc(C(=O)Nc2c(C)n(C)n(-c3ccccc3)c2=O)c1[N+](=O)[O-] the results were Coupling enz -31*, USP2a inh -5%, USP1 inh -10%, VDR inh 14%, PLK1 PBD block -10% and GALK inhibitor -1%.
Screening CCn1nnnc1SCC(=O)Nc1cc(OC)cc(OC)c1 returned Coupling enz -4, USP2a inh -7%, USP1 inh 10%, VDR inh -21%, PLK1 PBD block 3.4µM* and GALK inhibitor 1%.
For CCCNC(=O)c1c(N)n(-c2ccc3c(c2)OCO3)c2nc3ccccc3nc12 the results were Coupling enz -21, USP2a inh 0%, USP1 inh -10%, VDR inh 2%, PLK1 PBD block -5% and GALK inhibitor 2%.
Screening COc1ccc(NC(=O)Nc2c(C)n(C)n(-c3ccccc3)c2=O)cc1OC returned Coupling enz 0, USP2a inh 3%, USP1 inh -9%, VDR inh -3%, PLK1 PBD block -3% and GALK inhibitor 5%.
CCOC(=O)CSc1nnc(-c2ccoc2C)n1-c1ccc(OCC)cc1 was read as Coupling enz 0, USP2a inh 0%, USP1 inh -6%, VDR inh 1%, PLK1 PBD block -14% and GALK inhibitor 6%.
